Screening results: PubChem BioAssay, National Center for Advancing Translational Sciences (NCATS)
A selection: hits, their analogues and other compounds. The true share with any hit is near 10%.
GLS inhibitor = qHTS for Inhibitors of Glutaminase (GLS). GLS enzymatic activity, qHTS titration. Potency, µM (doses to about 45.5 µM), inactives show top-dose activity change, negative = inhibition, actives largely listed as inhibitors. 410,000 tested, 0.21% active; further: on the % scale 0 is the no-effect control and ±100 the full control effect
Target sequence (O94925 whole entry, looked up): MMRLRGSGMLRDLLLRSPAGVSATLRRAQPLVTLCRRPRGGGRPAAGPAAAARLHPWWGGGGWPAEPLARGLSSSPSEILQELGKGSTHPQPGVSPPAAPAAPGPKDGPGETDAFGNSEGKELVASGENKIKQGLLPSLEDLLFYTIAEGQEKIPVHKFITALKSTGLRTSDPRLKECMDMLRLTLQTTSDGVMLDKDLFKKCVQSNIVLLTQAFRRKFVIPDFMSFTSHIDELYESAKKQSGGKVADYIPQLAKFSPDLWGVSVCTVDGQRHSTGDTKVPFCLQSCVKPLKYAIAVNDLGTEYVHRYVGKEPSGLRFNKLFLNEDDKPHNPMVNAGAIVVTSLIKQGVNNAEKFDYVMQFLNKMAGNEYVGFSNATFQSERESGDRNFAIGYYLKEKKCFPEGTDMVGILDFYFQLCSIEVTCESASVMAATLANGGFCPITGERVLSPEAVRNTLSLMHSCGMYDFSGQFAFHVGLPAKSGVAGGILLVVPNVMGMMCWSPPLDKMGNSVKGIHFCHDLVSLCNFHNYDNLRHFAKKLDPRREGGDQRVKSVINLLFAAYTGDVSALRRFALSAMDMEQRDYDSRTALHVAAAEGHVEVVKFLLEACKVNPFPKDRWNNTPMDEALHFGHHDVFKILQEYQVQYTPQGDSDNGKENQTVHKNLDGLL
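Read-out is an Amplex red fluorescence increase coupled through glutamate oxidase and HRP, measured before and after 30 min room-temperature incubation. hKGA is in 45 mM KH2PO4 (pH 8.2) with 0.02% Tween-20; glutamine added as 1mM solution.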
HP1b chromo inh = HTS for Inhibitors of HP1-beta Chromodomain Interactions with Methylated Histone Tails | Chromobox protein homolog 1 (Homo sapiens), P83916 | AlphaScreen HP1-beta / biotin-H3K9me3 peptide binding | Potency, µM (doses to about 114 µM), for the others: at the top dose activity change, negative = inhibition, usual class: inhibitors | 390,000 tested, 0.56% active; further: nearly all actives have a fitted effect of over 70% in size
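Compound inhibition of the preformed complex between 50 nM HP1-beta and 50 nM biotinylated H3K9me3 peptide was read by AlphaScreen. Buffer was PBS pH 7.4 with 0.01% Tween-20. Incubations ran 30 min at room temperature, with 10 ug/mL donor/acceptor beads.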
BAZ2B inh = qHTS Assay for Inhibitors of BAZ2B. Bromodomain adjacent to zinc finger domain protein 2B (Homo sapiens), Q9UIF8. 360,000 tested, 4.4% active. AlphaScreen BAZ2B-H3K14Ac peptide displacement. Potency, µM (top dose mostly 114 µM), without a hit: at the top dose activity change, negative = inhibition, most hits filed as inhibitors; further: on the % scale 0 is the no-effect control and ±100 the full control effect; nearly all actives have a fitted effect of over 60% in size
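Complex of BAZ2B and biotin-H3K14Ac (50 nM apiece) forms over 30 min at RT, then faces library compounds up to 110 uM for another 30 min; AlphaScreen beads added, 20 min dark incubation, luminescence read.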
G9a inh = qHTS Assay for Inhibitors of Histone Lysine Methyltransferase G9a; G9a H3K9 monomethylation, AlphaScreen, 2 h; Potency, µM (titrated, usually from 102 µM), without a hit: top-dose activity, negative = inhibition, usual class: inhibitors; 350,000 tested, 8.8% active; AID 504332, 2011; further: on the % scale 0 is the no-effect control and ±100 the full control effect; nearly all actives have a fitted effect of over 75% in size
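AlphaScreen read-out: biotin-H3K9 peptide (500 nM) methylation by 20 nM enzyme with 20 uM SAM, 2 h at room temperature after 15 min compound preincubation; anti-monomethyl H3K9 antibody plus donor/acceptor beads, 10 min dark.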
JMJD2A Tudor inh = qHTS Assay for Inhibitors of JMJD2A-Tudor Domain | AID 504339, 2011 | Potency, µM (top dose mostly 114 µM), for inactives: top-dose activity change, negative = inhibition, actives largely listed as inhibitors | Lysine-specific demethylase 4A (Homo sapiens), O75164 | AlphaScreen JMJD2A-Tudor / H3K4me3 peptide binding | 390,000 tested, 4.4% active; further: on the % scale 0 is the no-effect control and ±100 the full control effect; nearly all actives have a fitted effect of over 50% in size
Numbers without * were called inactive; ? = inconclusive; / = not tested or not shown; ! = a repeat was not active; [ ] = another dose, or the depositor's remark. The call rests on the fitted dose curve; in most records, active means well fitted curve in the direction sought with a large enough effect; inconclusive means small, poorly fitted or top-dose-only effect, or another doubt; inactive means no such curve, though single readings can be large; an effect the other way counts as inactive or inconclusive. Potency means the concentration at half of the fitted maximal effect.

SMILES	GLS inhibitor	HP1b chromo inh	BAZ2B inh	G9a inh	JMJD2A Tudor inh
CC(=O)Nc1cc(-c2ccncc2)cn2c(-c3ccccc3)cnc12	6%	/	/	/	/
Cc1ccc(-c2nc3c(c(=O)[nH]c(=O)n3Cc3ccccc3)n2Cc2ccccc2)o1	3%	-7%	13%	10µM*	-23%
CC1Cc2cc(/C(O)=C3/C(=O)C(=O)N(CCCn4ccnc4)C3c3ccco3)ccc2O1 (centres undefined)	-12%	-6%	?	?	32µM*
O=C(C1CCCN(C2CC(=O)N(c3ccc(Cl)cc3)C2=O)C1)N1CCCC1 (centres undefined)	-1%	40%	-2%	79µM*	-6%
Cc1cc(C)nc(S/C=C/C(=O)c2ccccc2F)n1	-4%	37%	-17%	14µM*	?
O=c1[nH]c(=O)n(-c2ccccc2)c2c1C(C(F)(F)F)(C(F)(F)F)N=C(C1CCCCC1)N2	-9%	4%	-2%	23%[59 µM]	89µM*
CS(=O)(=O)N1CCN(c2ccc([N+](=O)[O-])c(NCc3ccc(Cl)cc3)c2)CC1	12%	8%	?	25%[59 µM]	89µM*
Brc1ccc(-c2ccc(CNCCSc3nnnn3-c3ccccc3)o2)cc1	1%	8%	20µM*	16µM*	-35%
CCC(=O)N1CCc2cc(S(=O)(=O)NCCC(=O)Nc3cccc(SC)c3)ccc21	-5%	80%	/	16%[59 µM]	5%
NC(=S)N/N=C/c1ccc(C(F)(F)F)cc1	14%	23%	-20%	8%[59 µM]	-23%
O=C(C(c1ccccc1)C(O)(c1ccccc1)c1ccccc1)N1CCOCC1 (centres undefined)	-12%	11%[57 µM]	/	/	-9%
CCn1ccnc1CN(C)Cc1cn(-c2cc(C)ccc2C)nc1-c1ccccc1	11%	-19%	?	50µM*	?
CCOc1cccc2sc(N(CCN(CC)CC)C(=O)c3ccc(S(=O)(=O)N4CCCC4)cc3)nc12	-1%	42%	-13%	-10%	-2%
OC[C@H](S)CS	2%	/	/	1µM*	/
O=C(NNC(=O)C1CCCCC1)c1ccc(Br)cc1	2%	28%	-20%	-31%	-8%
CC(=O)c1cccc(NC(=S)NC(=O)c2ccccc2)c1	15%	19%	-31%	?	-17%
Nc1c(Cl)cc2c(c1Oc1ccccc1)C(=O)c1ccccc1C2=O	2%	-14%	?	10µM*	-34%
O=C(Nc1nnc(-c2cccnc2)o1)c1cccc([N+](=O)[O-])c1	/	/	?	-3%	/
COc1ccc(/C=C/C(=O)NC(=S)NNC(=O)c2ccco2)cc1OC	13%	59%	3%	35µM*	-12%
O=C(O)Cn1c(=O)c2c3c(sc2n(Cc2ccccc2)c1=O)CCCC3	6%	59%	89µM*	-34%	0%
N#CC1=C(S)N(c2ccccc2)C(c2ccc(-c3ccc(Cl)c(Cl)c3)o2)NC1=O (centres undefined)	-1%	-6%	?	?	?
O=C(NC(Nc1nc2ccc([N+](=O)[O-])cc2s1)(C(F)(F)F)C(F)(F)F)c1cccnc1	3%	11%	-32%	?	-22%
COc1ccc(OCC(=O)Nc2ccc(N3CCCCC3)cc2)cc1	20%	-16%	-31%	8%	-14%
CCc1cc(C)cc(OCCNC(=O)c2ncn[nH]2)c1	-1%	30%	50µM*	8%[59 µM]	?
CCc1ccccc1NC(=O)C1CCN(S(=O)(=O)c2ccc3[nH]c(=O)ccc3c2)CC1	2%	32%[57 µM]	2%	2%[59 µM]	-7%
SMILES	GLS inhibitor	HP1b chromo inh	BAZ2B inh	G9a inh	JMJD2A Tudor inh
CCCCOc1ccc(Cn2c(=O)oc3ccc(C)cc32)cc1	4%	32%	9%	14%[59 µM]	5%
CCOC(=O)/C(=N/Nc1ccc(OC)cc1)N1CCCc2ccccc21	?	71µM*	28µM*	22µM*	?
Cc1cc(C)c2c(n1)nn1c(C)c(CCC(=O)Nc3cccc(C)c3C)c(C)nc21	-2%	37%	3%	-9%[59 µM]	-5%
COc1ccc(OC)c(NS(=O)(=O)c2ccc3c(c2)n(C)c(=O)n3C)c1	14%	16%	?	-7%[12.7 µM]	-3%
COCCNC(=S)N/N=C/c1ccccc1C(=O)O	23%	17%	?	8.9µM*	?
COc1cc2ccccc2cc1C(=O)NC(=S)Nc1ccc(C(=O)O)cc1	26%	-1%	50µM*	?	50µM*
O=C1C(=O)N(Cc2cccnc2)C(c2cccc(F)c2)/C1=C(/O)c1ccc2c(c1)OCO2 (centres undefined)	13%	42%	3%	?	-8%
Cc1cc(C(=O)CN2C(=O)c3ccccc3S2(=O)=O)c(C)n1CC1CCCO1 (centres undefined)	5%	-4%	-34%	50µM*	?
CCNC(=O)C1CCCc2c1[nH]c1ccc(Cl)cc21 (centres undefined)	0%	0%	79µM*	-8%[59 µM]	-15%[57.1 µM]
Cc1ccc(-c2c(C3C4C=CCCC4(C)C(=O)N3Cc3ccccc3)ccc3ccccc23)cc1 (centres undefined)	/	6%	/	/	-35%
COc1cccc(/C=N/NC(=O)C(C)n2nnc3ccccc32)c1 (centres undefined)	?	8%	2%	5%[59 µM]	45µM*
COc1cccc(NC(=O)CN(C)C(=O)c2cc3c(s2)CCC(C)C3)c1 (centres undefined)	0%	7%	2%	-7%[12.7 µM]	-23%
COc1ccc(OC)c(-c2nnc3n2N=C(c2c(OC)cccc2OC)CS3)c1	/	/	/	/	-26%
COC(=O)/C=C1/S/C(=N/NC(=O)c2ccccc2OC)NC1=O	26%	37%	-14%	7.9µM*	-10%
O=S(=O)(c1ccc2c(c1)OCO2)N1CCN(c2nc(-c3cccs3)nc3ccccc23)CC1	/	30%	/	/	-10%
CN(C)c1ccc(CN(C)C2CCCCC2)cc1	-29%	1%	?	50µM*	-31%
O=C(O)c1ccccc1Nc1ccc([N+](=O)[O-])cc1C(=O)O	6%	-5%	?	32µM*	32µM*
